From PubChem BioAssay AID588519 (ICCB-Longwood Screening Facility, Harvard Medical School, 2011)
The whole screen tested about 150,000 compounds, of which about 1,000 (0.67%) were called active. No stated cut-off is given here; in the data, active means % elongation below about 90%; inactive means the rest, inconclusive results apart. The sample as a whole holds a higher share of actives than the screen did.

Biological target: Genome polyprotein (Poliovirus type 1 (strain Mahoney)) (UniProt P03300)
Sequence (P03300 1749-2209 limits assumed): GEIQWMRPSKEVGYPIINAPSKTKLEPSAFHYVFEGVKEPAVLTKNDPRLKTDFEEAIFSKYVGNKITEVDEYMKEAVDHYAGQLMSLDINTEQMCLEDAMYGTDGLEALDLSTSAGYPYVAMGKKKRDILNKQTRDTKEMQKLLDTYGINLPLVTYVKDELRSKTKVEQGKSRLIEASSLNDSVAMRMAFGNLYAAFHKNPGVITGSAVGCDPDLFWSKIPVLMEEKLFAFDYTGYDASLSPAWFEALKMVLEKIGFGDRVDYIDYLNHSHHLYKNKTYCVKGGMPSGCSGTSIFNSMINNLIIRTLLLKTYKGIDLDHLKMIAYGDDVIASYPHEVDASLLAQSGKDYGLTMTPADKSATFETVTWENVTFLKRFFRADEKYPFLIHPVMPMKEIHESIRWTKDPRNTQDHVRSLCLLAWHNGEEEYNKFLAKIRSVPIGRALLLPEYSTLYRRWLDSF
Experiment: inhibitors of poliovirus polymerase RNA elongation – biochemical, fluorescence polarization, total intensity, primary screen (AID 588519); on z-score: compound at 16.7 µg/mL
Settings: stronger effect = lower value; for % elongation: compound at 16.7 µg/mL; for z-score: measured here: FP z-score
[1] = measured here: total intensity read-out

Structure (SMILES) | % elongation | z-score | % elongation [1] [%]
COc1ccc(C(C#N)OC(C)=O)c(OCc2ccccc2)c1OC (stereo not drawn) | 105% (inactive) | 0.2 | 102
N#Cc1cnn(-c2nc3ccccc3[nH]2)c1N | 105% (inactive) | 0.3 | 104
O=C(C1CCN(S(=O)(=O)c2ccc3[nH]c4c(c3c2)CCCCC4)CC1)N1CCCC1 | 100% (inactive) | -1 | 97
CCOC(=O)c1sc(NC(=O)/C=C/c2ccc(Cl)cc2)cc1C | 102% (inactive) | 0.3 | 106
NS(=O)(=O)c1ccc(N=Cc2c(O)n(Cc3ccc4c(c3)OCO4)c(=O)c3ccccc23)cc1 | 100% (inactive) | 0 | 105
CC(C)OC(=O)Nc1ccccc1 | 106% (inactive) | 0.8 | 110
CCOC(=O)C1(C2(O)C(=O)c3ccccc3C2=O)CCCC1=O (stereo not drawn) | 75% (active) | -3.1 | 72
O=C(CCC(=O)c1ccccc1)c1ccccc1 | 100% (inactive) | 0.1 | 102
C=C(C)CNC(=S)N1CCNCC1 | 99% (inactive) | 0.1 | 105
CCOc1ccc(OCC(=O)OC(C)C(=O)Nc2ncc(Cl)cc2Cl)cc1 (stereo not drawn) | 106% (inactive) | 0.3 | 97
CC(C)/C=N/NC(=O)c1ccccc1 | 103% (inactive) | 0.3 | 103
C=C(C)CNC(=S)NN | 83% (active) | -1.3 | 86
COC(=O)c1cc(-c2cccs2)nc2ccccc12 | 101% (inactive) | -0.1 | 101
Cc1ccccc1CN1CCCN(Cc2ccccc2)S1(=O)=O | 103% (inactive) | 0.1 | 99
NC(=O)C1CCN(C(=S)Nc2ccccc2)CC1 | 103% (inactive) | 1.1 | 103
COc1ccc(-c2csc(=Nc3ccccc3)n2C)cc1 | 105% (inactive) | 0.5 | 102
O=C(O)CCCN1C(=O)c2ccccc2Sc2ncccc21 | 101% (inactive) | -0.2 | 105
CCOC(=O)C1=C(C)NC(=O)NC1c1ccccc1 (stereo not drawn) | 101% (inactive) | -0.1 | 102
CCN(CC)c1nc(C#N)nc(OC)n1 | 87% (active) | -1.5 | 90
O=C(CSc1ccc(Br)cc1)c1ccco1 | 97% (inactive) | -0.9 | 89
N#CCCn1c(SCC(=O)NCCSc2ccc(Cl)cc2)nc2ccccc21 | 101% (inactive) | -0.2 | 104
